According to PubChem BioAssay AID1159580 (chemical genetic matrix, 2015):
Where “and” joins values, the source holds several entries; their conditions need not be identical. Equal values may be shown once. In all, about 5,500 compounds went through this assay and about 2,000 (36%) were called active. Inconclusive results (about 18%) are left out. Rule as the data show it: active = normalized growth mostly below about 0.91 (no sharp cut-off); inconclusive = no clear call, values can overlap the other calls; inactive = mostly above about 0.92. This is one part of the list.

Assay: chemical genetic growth profiling, strain panel (AID 1159580);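 also: tested at 20 µM; growth read once vehicle control cultures reached saturation at 30 °C; 1 = growth at the plate median or of vehicle wells; lower values mean less growth of the strain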
Conditions: growth OD

Measured: normalized growth

O=C(CCCN1CCC2(CC1)C(=O)NCN2c1ccccc1)c1ccc(F)cc1
inactive: S. cerevisiae deletion strains, locus YKL009W, strain mrt4, hits give low values 0.977 | S. cerevisiae deletion strains, locus YKL068W, hits give low values 0.99 | S. cerevisiae deletion strains, locus YKL085W, strain MDH1 (second series), hits give low values 0.986 | S. cerevisiae deletion strains, locus YKL085W, strain MDH1, hits give low values 0.986 | S. cerevisiae deletion strains, locus YKL160W, strain elf1, hits give low values 0.946 | S. cerevisiae deletion strains, locus YKL190W, strain CNB1, hits give low values 0.99 | S. cerevisiae deletion strains, locus YKR001C, strain vps1, hits give low values 0.999 | S. cerevisiae deletion strains, locus YKR026C, strain gcn3, hits give low values 0.985 | S. cerevisiae deletion strains, locus YKR091W, strain srl3, hits give low values 0.97 | S. cerevisiae deletion strains, locus YLL001W, strain dnm1, hits give low values 1.01 | S. cerevisiae deletion strains, locus YLL026W, hits give low values 0.978 | S. cerevisiae deletion strains, locus YLL041C, strain sdh2, hits give low values 0.988 | S. cerevisiae deletion strains, locus YLR027C, strain aat2, hits give low values 0.99 | S. cerevisiae deletion strains, locus YLR039C, strain RIC1, hits give low values 0.995 | S. cerevisiae deletion strains, locus YLR058C, strain SHM2, hits give low values 0.975 | S. cerevisiae deletion strains, locus YLR102C, strain apc9, hits give low values 0.995 | S. cerevisiae deletion strains, locus YLR113W, strain HOG1, hits give low values 1.01 | S. cerevisiae deletion strains, locus YLR221C, strain rsa3, hits give low values 1.02 | S. cerevisiae deletion strains, locus YLR258W, strain gsy2, hits give low values 0.986 | S. cerevisiae deletion strains, locus YLR262C, strain YPT6 (second series), hits give low values 0.995 | S. cerevisiae deletion strains, locus YLR262C, strain YPT6, hits give low values 0.955 | S. cerevisiae deletion strains, locus YLR268W, strain sec22, hits give low values 0.93 | S. cerevisiae deletion strains, locus YLR320W, strain mms22, hits give low values 0.993 | S. cerevisiae deletion strains, locus YLR330W, strain CHS5, hits give low values 1 | S. cerevisiae deletion strains, locus YLR342W, strain FKS1 (second series), hits give low values 1.04 | S. cerevisiae deletion strains, locus YLR342W, strain FKS1, hits give low values 0.972 | S. cerevisiae deletion strains, locus YLR357W, strain rsc2, hits give low values 0.953 | S. cerevisiae deletion strains, locus YLR370C, strain arc18, hits give low values 0.98 | S. cerevisiae deletion strains, locus YLR371W, strain rom2, hits give low values 0.991 | S. cerevisiae deletion strains, locus YLR384C, strain iki3, hits give low values 0.982 | S. cerevisiae deletion strains, locus YLR418C, strain cdc73, hits give low values 0.976 | S. cerevisiae deletion strains, locus YML016C, strain PPZ1, hits give low values 0.995 | S. cerevisiae deletion strains, locus YML032C, strain rad52, hits give low values 0.991 | S. cerevisiae deletion strains, locus YML120C, strain ndi1, hits give low values 0.984 | S. cerevisiae deletion strains, locus YML124C, strain tub3, hits give low values 0.989 | S. cerevisiae deletion strains, locus YMR058W, strain fet3, hits give low values 0.987 | S. cerevisiae deletion strains, locus YMR078C, strain ctf18, hits give low values 0.985 | S. cerevisiae deletion strains, locus YMR125W, strain sto1, hits give low values 1 | S. cerevisiae deletion strains, locus YMR129W, hits give low values 0.965 | S. cerevisiae deletion strains, locus YMR205C, strain PFK2, hits give low values 1.05 | S. cerevisiae deletion strains, locus YMR223W, strain ubp8, hits give low values 0.992 | S. cerevisiae deletion strains, locus YMR231W, strain pep5, hits give low values 0.988 | S. cerevisiae deletion strains, locus YMR307W, strain GAS1, hits give low values 1.08 and 1.02 | S. cerevisiae deletion strains, locus YNL067W, strain RPL9B, hits give low values 0.985 | S. cerevisiae deletion strains, locus YNL071W, strain lat1, hits give low values 0.995 | S. cerevisiae deletion strains, locus YNL128W, strain TEP1, hits give low values 0.989 | S. cerevisiae deletion strains, locus YNL153C, strain GIM3, hits give low values 0.969 | S. cerevisiae deletion strains, locus YNL175C, strain NOP13, hits give low values 1.01 | S. cerevisiae deletion strains, locus YNL183C, strain NPR1, hits give low values 0.934 | S. cerevisiae deletion strains, locus YNL197C, strain WHI3, hits give low values 1.01 | S. cerevisiae deletion strains, locus YNL209W, strain ssb2, hits give low values 0.998 | S. cerevisiae deletion strains, locus YNL224C, strain SQS1, hits give low values 1.01 | S. cerevisiae deletion strains, locus YNL233W, strain BNI4, hits give low values 0.994 | S. cerevisiae deletion strains, locus YNL248C, strain rpa49, hits give low values 0.928 | S. cerevisiae deletion strains, locus YNL250W, strain rad50, hits give low values 0.972 | S. cerevisiae deletion strains, locus YNL271C, strain bni1, hits give low values 1 | S. cerevisiae deletion strains, locus YNL298W, strain CLA4, hits give low values 0.999 | S. cerevisiae deletion strains, locus YNL307C, strain MCK1, hits give low values 0.989 | S. cerevisiae deletion strains, locus YNL322C, strain KRE1 (second series), hits give low values 0.968 | S. cerevisiae deletion strains, locus YNL322C, strain KRE1, hits give low values 0.999 | S. cerevisiae deletion strains, locus YNR049C, strain mso1, hits give low values 0.955 | S. cerevisiae deletion strains, locus YNR052C, strain pop2, hits give low values 0.999 | S. cerevisiae deletion strains, locus YOL006C, strain TOP1, hits give low values 0.903 | S. cerevisiae deletion strains, locus YOL012C, strain htz1 1.37 | S. cerevisiae deletion strains, locus YOL147C, strain pex11, hits give low values 0.999 | S. cerevisiae deletion strains, locus YOR001W, strain rrp6, hits give low values 0.984 | S. cerevisiae deletion strains, locus YOR061W, strain CKA2, hits give low values 0.964 | S. cerevisiae deletion strains, locus YOR069W, strain VPS5, hits give low values 0.999 | S. cerevisiae deletion strains, locus YOR070C, strain gyp1, hits give low values 0.986 | S. cerevisiae deletion strains, locus YOR080W, strain dia2, hits give low values 0.96 | S. cerevisiae deletion strains, locus YOR083W, strain WHI5 (second series), hits give low values 1.03 | S. cerevisiae deletion strains, locus YOR106W, strain vam3, hits give low values 0.959 | S. cerevisiae deletion strains, locus YOR136W, strain idh2, hits give low values 0.98 | S. cerevisiae deletion strains, locus YOR144C, strain elg1, hits give low values 0.994 | S. cerevisiae deletion strains, locus YOR184W, strain ser1, hits give low values 0.983 | S. cerevisiae deletion strains, locus YOR231W, strain MKK1, hits give low values 1 | S. cerevisiae deletion strains, locus YOR265W, strain rbl2, hits give low values 0.956 | S. cerevisiae deletion strains, locus YOR270C, strain vph1, hits give low values 0.972 | S. cerevisiae deletion strains, locus YOR290C, strain snf2, hits give low values 0.944 | S. cerevisiae deletion strains, locus YOR316C, strain cot1, hits give low values 0.986 | S. cerevisiae deletion strains, locus YPL051W, strain arl3, hits give low values 0.974 | S. cerevisiae deletion strains, locus YPL055C, strain LGE1, hits give low values 0.909 and 0.983 | S. cerevisiae deletion strains, locus YPL078C, strain atp4, hits give low values 0.964 | S. cerevisiae deletion strains, locus YPL106C, strain sse1, hits give low values 0.965 | S. cerevisiae deletion strains, locus YPL240C, strain hsp82, hits give low values 0.99 | S. cerevisiae deletion strains, locus YPL241C, strain CIN2, hits give low values 1.01 | S. cerevisiae deletion strains, locus YPL256C, strain CLN2, hits give low values 1.02 | S. cerevisiae deletion strains, locus YPR119W, strain clb2, hits give low values 0.987 | S. cerevisiae deletion strains, locus YPR141C, strain kar3, hits give low values 1 | S. cerevisiae deletion strains, locus YPR163C, strain tif3, hits give low values 1 | S. cerevisiae deletion strains, locus YPR167C, strain met16, hits give low values 0.999 | S. cerevisiae deletion strains, strain wtn01, hits give low values 0.987 | S. cerevisiae strains, strain wild type, hits give low values 0.99
active: S. cerevisiae deletion strains, locus YOR083W, strain WHI5, hits give low values 0.879
